HCV inh: blocks hepatitis C virus; Potency, µM (highest dose often 41.8 µM), for inactives: top-dose activity change, negative = inhibition, usual class: inhibitors; Huh7.5.1 HCVcc-Cre infection, luciferase reporter, 44 h; 340,000 compounds, 3.4% hits; note: potency is the fitted concentration of half-maximal effect; % is set by controls: 0 for no effect and ±100 for the full control effect
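Whole-lifecycle infectious HCVcc-Cre system; cells 1,000/well, compound then virus (~0.5 moi) added 4 h after plating, 44 h culture. Luciferase read 15 sec following 15 min substrate incubation, room temp.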
Pf growth 48h: P. falciparum growth inhibition at 48 hours (one generation); Potency, µM (top dose mostly 28.7 µM), for the others: top-dose activity change, negative = inhibition, hits mostly inhibitors; 310,000 compounds, 5.9% hits; P. falciparum luciferase growth in erythrocytes, 48 h; note: potency is the fitted concentration of half-maximal effect; % is set by controls: 0 for no effect and ±100 for the full control effect
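A one-generation exposure of luciferase-tagged malaria parasites in RPMI 1640/Albumax erythrocyte culture, 37 C and 5% CO2. Inhibition is inferred from decreased luminescence after adding detection reagent.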
Pf growth 96h: P. falciparum growth inhibition at 96 hour, primary screen for plastid delayed-death inhibitors; 320,000 compounds, 6.9% hits; P. falciparum luciferase reporter growth, 96 h; Potency, µM (titrated, usually from 28.7 µM), inactives show top-dose activity change, negative = inhibition, hits mostly inhibitors; note: potency is the fitted concentration of half-maximal effect; % is set by controls: 0 for no effect and ±100 for the full control effect
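P. falciparum expressing integrated firefly luciferase grown in erythrocytes (2% hematocrit, 0.05% parasitemia final) with compounds for 96 hours at 37 C, 5% CO2. Growth inhibition read as loss of luminescence after adding luciferase detection reagent.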
HCMV antiviral: blocks human cytomegalovirus replication | HFF cells, HCMV-luciferase reporter, 72 h; active compounds read low | activity change, negative = inhibition, % at 57.5 µM | 410,000 compounds, 4.5% hits | AID 1259415; in the data active = activity change below about -60%; inconclusive = no clear call, values can overlap the other calls; inactive = above about -39%; note: % is set by controls: 0 for no effect and ±100 for the full control effect
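After 16 h attachment at 37C, HFF cells received test compound and HCMV-luciferase (1 PFU/cell); reporter luminescence read 72 h later, data normalized against buffer-only and known inhibitor Salinomycin.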
MARV entry inh: blocks Marburg virus binding to or entry into cells; Marburg virus pseudotyped entry inhibition, cell reporter; Potency, µM (highest dose often 37.8 µM), inactives show at the highest dose activity change, negative = inhibition, hits mostly inhibitors; 300,000 compounds, 1.8% hits; calls by dose curve; tested in HEK293 cells; note: potency is the fitted concentration of half-maximal effect; % is set by controls: 0 for no effect and ±100 for the full control effect
Lassa entry inh: blocks Lassa virus binding to or entry into cells; Lassa virus pseudotype entry inhibition, cell reporter; Potency, µM (titrated, usually from 37.9 µM), for the others: at the top dose activity change, negative = inhibition, usual class: inhibitors; 300,000 compounds, 1.2% hits; AID 540256; calls by dose curve; tested in HEK293 cells; note: potency is the fitted concentration of half-maximal effect; % is set by controls: 0 for no effect and ±100 for the full control effect; nearly all actives have a fitted effect of over 50% in size
CLK4 ADP-Glo: CLK4 (human) kinase inhibition, ADP-Glo confirmation; shares compounds with Pf growth 48h; recombinant Clk4, RS peptide, ADP-Glo luminescence; Potency, µM (top dose mostly 80 µM), without a hit: top-dose activity, negative = inhibition, most hits filed as inhibitors; 65 compounds, 80% hits; AID 1969
Target sequence (Q9HAZ1 whole entry, looked up): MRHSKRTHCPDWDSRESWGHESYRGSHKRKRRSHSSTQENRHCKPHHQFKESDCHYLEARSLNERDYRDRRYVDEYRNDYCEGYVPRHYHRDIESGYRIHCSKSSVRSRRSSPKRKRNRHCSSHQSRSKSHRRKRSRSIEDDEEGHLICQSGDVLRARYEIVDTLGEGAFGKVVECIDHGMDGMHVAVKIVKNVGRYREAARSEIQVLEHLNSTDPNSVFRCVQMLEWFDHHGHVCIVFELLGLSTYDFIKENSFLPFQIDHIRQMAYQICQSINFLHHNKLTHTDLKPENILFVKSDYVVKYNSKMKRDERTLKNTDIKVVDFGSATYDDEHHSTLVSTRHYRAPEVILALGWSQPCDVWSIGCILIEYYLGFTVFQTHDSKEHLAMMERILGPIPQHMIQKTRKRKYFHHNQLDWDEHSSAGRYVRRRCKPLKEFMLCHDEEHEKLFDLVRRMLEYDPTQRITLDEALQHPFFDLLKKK
CLK4 ADP FP: CLK4 (human) inhibition, Transcreener FP confirmation; shares compounds with Pf growth 48h; recombinant Clk4, ADP Transcreener FP, RS peptide; Potency, µM (titrated, usually from 80 µM), for inactives: at the top dose activity, negative = inhibition, hits mostly inhibitors; 65 compounds, 70% hits; AID 1983
* = called active by the depositor; ? = inconclusive; . = no result given; [ ] = another dose, or the depositor's remark. Most compounds without a hit are left out; they make up all but 14% or so of the library. Unless noted, calls come from the whole dose curve; as a rule, active = well fitted curve in the direction sought with a large enough effect; inconclusive = small, poorly fitted or top-dose-only effect, or another doubt; inactive = no such curve, though single readings can be large; an effect the other way counts as inactive or inconclusive.

SMILES	HCV inh	Pf growth 48h	Pf growth 96h	HCMV antiviral	MARV entry inh	Lassa entry inh	CLK4 ADP-Glo	CLK4 ADP FP
O=C(NCCCc1ccccc1)c1ccc(CS(=O)Cc2ccccc2Cl)o1 (stereo not given)	8%	-22%	62%	-36	-14%[46.1 µM]	4%[46.1 µM]	.	.
Cc1csc(CNc2ncnc3ccc(-c4ccccc4Cl)cc23)c1	.	9.3µM*	2.6µM*	1	.	.	8.9µM*	?
Clc1ccccc1-c1ccc2ncnc(NCc3cccs3)c2c1	.	5.9µM*	3.7µM*	-7	.	.	6.3µM*	?
c1coc(-c2ccc3ncnc(NCc4cccs4)c3c2)c1	.	?	?	.	.	.	28µM*	28µM*
Cc1cc(=O)c2ccc(Cl)cc2[nH]1	2%[8.37 µM]	?	?	-12	2%	-13%	.	.
Cc1oc(-c2ccccc2)nc1CNC(=O)Nc1ccccc1	.	.	.	-18	.	-9%[46.1 µM]	.	.
c1nc(NCc2ccc3c(c2)OCO3)c2cc(-c3ccc4c(c3)OCCO4)ccc2n1	.	13µM*	?	-28	.	.	1.8µM*	2.2µM*
O=C(Cn1nc(-c2ccccc2)c2cnc3ccc(F)cc3c21)NC1CCCC1	.	.	.	17	.	-14%[46.1 µM]	.	.
Cc1sc(-n2cccc2)c(C(C)NC(=O)Nc2ccccc2Cl)c1C (stereo not given)	.	.	.	-34	?	.	.	.
CCc1ccc(NC(=O)CC2C(=O)N(c3cccc(C)c3)C(=O)N2Cc2ccco2)cc1 (stereo not given)	.	.	.	?	.	-24%[46.1 µM]	.	.
COc1cccc(-c2ccc3ncnc(NCc4ccc5c(c4)OCO5)c3c2)c1	.	9.3µM*	7.4µM*	-33	.	.	1.3µM*	2.2µM*
COC(=O)CC(=O)CSc1nc2c(cc1C#N)CCC2	22%	37%	.	-2	?	15%	.	.
Clc1cccc(-c2ccc3ncnc(NCc4ccc5c(c4)OCO5)c3c2)c1	.	6.6µM*	1.5µM*	.	.	.	?	?
Cc1csc(CNc2ncnc3ccc(-c4ccc5c(c4)OCCO5)cc23)c1	.	12µM*	?	8	.	.	0.45µM*	0.56µM*
COc1cc(CNCCCSc2nnnn2C)cc(Br)c1OC	.	-18%	?	-13	4%[46.1 µM]	5%[46.1 µM]	.	.
COc1ccc(Cl)cc1NC(=O)CSc1nnc(CNC(=O)c2ccco2)o1	13%	10%	?	2	.	.	.	.
CCN1CCN(CC(=O)N2N=C(c3cccs3)CC2c2ccc(OC)c(OC)c2)C(=O)C1=O (stereo not given)	-27%	?	?	-20	7%[46.1 µM]	3%	.	.
COc1ccc(OC)c(CNC(=O)CCCn2c(=O)c3cccn3c3cccnc32)c1	.	.	.	-9	26%[46.1 µM]	-7%[46.1 µM]	.	.
O=C(Nc1nnc([C@H]2C[C@H](O)[C@@H](CO)O2)s1)Nc1cccc(Cl)c1Cl	.	.	.	-3	.	.	.	.
Cn1ccc2cc(-c3ccc4ncnc(NCc5ccc6c(c5)OCO6)c4c3)ccc21	.	13µM*	?	.	.	.	?	-17%
c1cncc(CNc2ncnc3ccc(-c4ccc5c(c4)OCO5)cc23)c1	.	?	8%	10	.	.	0.13µM*	0.089µM*
Cc1csc(CNc2ncnc3ccc(-c4ccc5c(c4)OCO5)cc23)c1	.	10µM*	3.3µM*	-69*	.	.	0.16µM*	0.16µM*
COc1cccc(S(=O)(=O)NCc2ccc3c(c2)OCO3)c1	2%	.	-20%	9	3%	0%	.	.
COc1cccc(-c2ccc3ncnc(N(C)Cc4ccco4)c3c2)c1	.	?	15µM*	-1	.	.	0.35µM*	0.45µM*

High-throughput results as filed in PubChem.
